# In the library only some 2.7% were active in any assay of this set; here they are far more common.
# TMEM16A act – activates or potentiates the mouse TMEM16A chloride channel. HEK293 TMEM16A/YFP-H148Q/I152L, iodide quench fluorescence; active compounds read low. B-score at 10 µM. hit rate 0.3% among 340,000;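 active = fluorescence-ratio B-score plate-corrected deviation score at least 3 library SD below zero, with starting fluorescence score within 5 deviations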;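 note: channel opened by trigger with iodide after compound preincubation; score built on the fluorescence ratio of max minus min over baseline; more negative score means more quench and so TMEM16A activation or potentiation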
# CHT allo act – allosterically activates the human high affinity choline transporter | Q9GZV3 | CHT-expressing cells, membrane potential dye, choline EC20; active compounds read high; LV-AA mutant CHT in HEK293 cells | B-score at 10 µM | hit rate 0.49% among 310,000 | AID 488977;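 active = initial fluorescence not abnormally high and integrated response B-score, plate-corrected, over 3 SD above library mean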
# Target sequence (Q9GZV3 whole entry, looked up): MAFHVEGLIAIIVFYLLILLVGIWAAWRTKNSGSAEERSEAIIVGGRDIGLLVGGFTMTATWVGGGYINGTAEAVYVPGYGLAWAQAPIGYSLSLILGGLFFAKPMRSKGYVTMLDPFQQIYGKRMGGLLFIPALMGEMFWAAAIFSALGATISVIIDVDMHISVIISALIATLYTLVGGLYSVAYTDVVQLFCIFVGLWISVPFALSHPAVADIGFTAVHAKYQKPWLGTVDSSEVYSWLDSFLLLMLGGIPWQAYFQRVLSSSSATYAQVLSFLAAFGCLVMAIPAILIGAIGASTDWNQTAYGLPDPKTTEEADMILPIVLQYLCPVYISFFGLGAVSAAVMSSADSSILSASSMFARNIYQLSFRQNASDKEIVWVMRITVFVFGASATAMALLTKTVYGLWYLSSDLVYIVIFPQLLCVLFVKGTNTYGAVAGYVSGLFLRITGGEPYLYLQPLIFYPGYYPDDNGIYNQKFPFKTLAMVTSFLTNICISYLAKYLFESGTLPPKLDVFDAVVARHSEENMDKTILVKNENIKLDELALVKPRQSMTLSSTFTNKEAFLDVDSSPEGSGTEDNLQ
# CHT block – inhibits the human high affinity choline transporter | B-score at 10 µM | AID 488975 | CHT-expressing cells, membrane potential dye, choline response; active compounds read low | hit rate 0.86% among 310,000;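 active = B-score over 3 SD under the library average, and starting fluorescence ratio not unusually high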;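 note: choline stimulus applied at its EC90 after an EC20 pre-addition; B-score computed on integrated fluorescence ratio after choline addition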
# IDE act – IDE (human) activation, cell-based | P14735 | HEK cells, FAbeta-B cleavage, fluorescence polarization; 0% vehicle, 100% cell-free pure enzyme wells | activation, % at 5.96 µM | hit rate 0.073% among 340,000;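 active = activation above the mean of all tested compounds plus 3 SD, set per screening campaign, cut at about 17% in these data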
# TMEM16A inh – inhibitors of mouse TMEM16A calcium-activated chloride channel. Q8BHY3. HEK293 TMEM16A/YFP iodide influx fluorescence, ionomycin. normalized B-score (activity score, 25-100; higher = stronger inhibition) at 10 µM. hit rate 1.2% among 310,000. AID 588511;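 active = ratio plate-corrected score three or more library SD toward inhibition, starting fluorescence score within five deviations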;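 note: score derived from kinetic fluorescence span divided by baseline fluorescence per well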
# IDE inh – cellular human IDE inhibition | P14735 | HEK cells, FAbetaB cleavage, fluorescence polarization | inhibition, % at 5.59 µM | hit rate 0.41% among 320,000;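 active = percent inhibition above the average of all tested compounds plus 3 SD, set per screening campaign, cut at about 16% in these data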;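 note: IDE supplied by intact live HEK cells; FP after avidin binding of uncleaved biotin substrate so inhibition keeps polarization high; 0% = DMSO wells and 100% = 60 µM reference IDE inhibitor Ii1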
# IDE inh confirm – confirmation of human insulin-degrading enzyme inhibitors in cells. hit rate 51% among 1,200. shares compounds with IDE inh. inhibition, % at 5.59 µM. HEK cells, FAbetaB cleavage, fluorescence polarization. AID 435028;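 active = mean inhibition across triplicate wells above the cutoff set by the earlier primary insulin-degrading enzyme screen, cut at about 16% in these data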;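 note: 0% = DMSO wells and 100% = 60 µM reference IDE inhibitor Ii1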
# HEK cytotox – HEK cell cytotoxicity, counter-screen for IDE inhibitors; HEK293 cytotoxicity, ATP luminescence; hit rate 28% among 1,200; shares compounds with IDE inh; inhibition, % at 5.59 µM; in the data active = inhibition above about 22%;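 note: 0% = vehicle wells and 100% = reference cytotoxic drug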
# FP fluor counter – counter-screen for IDE inhibitors: fluorescent artifacts; shares compounds with IDE inh; FP counterscreen for fluorescent artifacts, IDE probe project; IC50, µM; 30 tested, under 10 active; AID 588718; call rule not given here
# * marks the source's active call; other numbers are inactive results; i = inactive; . = not tested or not shown.
SMILES,TMEM16A act,CHT allo act,CHT block,IDE act,TMEM16A inh,IDE inh,IDE inh confirm,HEK cytotox,others
Cc1oc(C)c2c(=O)ccc3c(c12)OC(N)=C(C#N)C3c1ccccc1Cl (configuration not stated),i,i,i,-76,i,30*,26*,14,
O=C(Nc1ccc(S(=O)(=O)Nc2ccccc2)cc1)C1COc2ccccc2O1 (configuration not stated),i,i,i,0,i,-5,.,.,
Cc1ccc(S(=O)(=O)Nc2ccccc2F)cc1C(=O)N1CCN(c2ccccc2O)CC1,i,.,.,5,.,-1,.,.,
Cc1c(C(=O)NCc2ccccn2)sc2nc(-c3ccc(F)cc3)cn12,i,i,i,-11,i,20*,11,62*,
CCOc1ccc(NS(=O)(=O)c2cnc(Cl)c(Cl)c2)cc1,i,i,i,5,i,3,.,.,
S=c1nccc(-c2ccc3c(c2)CCO3)[nH]1,i,i,i,-23,i,30*,6,14,
CCOc1ccc(/C=C2/SC(=O)NC2=S)cc1,i,i,i,-3,i,33*,2,14,
Cc1cc(C)cc(NC(=O)C(c2ccccc2)N2CCN(CC(=O)NC3CC3)CC2)c1 (configuration not stated),i,.,.,6,.,-1,.,.,
Nc1ccc2c3c(cccc13)CC2,i,i,i,-5,i,43*,3,4,
N#CC1=C(N)Oc2cc(O)ccc2C1c1ccncc1 (configuration not stated),i,i,i,-16,i,131*,11,11,
CC(Sc1nnc(-c2cccnc2)n1-c1ccccc1F)C(=O)N1CCCc2ccccc21 (configuration not stated),.,i,i,.,i,22*,16*,8,FP fluor counter=>55
O=C(NC1CCCCC1)c1cccc(N2C(=O)CCC2=O)c1,i,.,.,6,.,.,.,.,
Oc1[nH]c(N=C2N=c3ccccc3=N2)c2ccccc12,i,i,i,-16,i,26*,20*,76*,
COc1cc(/C=C2/S/C(=N/S(=O)(=O)c3ccccc3)NC2=O)c([N+](=O)[O-])cc1OC,i,i,i,-4,i,8,.,.,
CC(C)NS(=O)(=O)c1ccc(OCC(=O)Nc2ccc3c(c2)OCO3)c(Cl)c1,i,i,i,1,i,1,.,.,
CCc1ccc(NC(=O)[C@H](Cc2ccccc2)NC(=O)C2CCN(C(=O)[C@@H](N)CC(C)C)CC2)cc1,i,i,i,7,i,11,.,.,
CCOc1ccccc1-n1c(SCC(N)=O)nnc1-c1cccnc1,i,i,i,-33,i,17*,13,9,
Cc1ccc(-c2cc(C(=O)Nc3ccc(S(=O)(=O)N4CC(C)OC(C)C4)cc3)[nH]n2)c(O)c1 (configuration not stated),i,i,i,-16,i,20*,8,32*,
N#Cc1ccccc1Cn1cc(/C=C/[N+](=O)[O-])c2ccccc21,i,i,i,-4,i,16*,5,85*,
COc1ccccc1CCC(=O)N1CCN(S(=O)(=O)c2cc(C(F)(F)F)ccc2Cl)CC1,i,.,.,1,.,-6,.,.,
CN(C(=O)c1ccc2c(c1)OCO2)C1CCS(=O)(=O)C1 (configuration not stated),i,i,i,1,i,-1,.,.,
COc1cc(/C=C(\C#N)C(=O)NCCc2ccccc2)cc(OC)c1O,i,i,i,-62,i,44*,76*,12,
O=C(N/N=C/c1c(O)ccc2ccccc12)c1cccnc1,i,i,i,-36,i,63*,64*,76*,
COc1ccc(NC(=O)COC(=O)c2ccc(OCc3c(C)noc3C)cc2)cc1OC,i,i,i,0,i,5,.,.,
CCOc1ccc2nc(SCC3CC3(Cl)Cl)[nH]c2c1 (configuration not stated),i,i,i,5,i,16*,4,29*,
SMILES,TMEM16A act,CHT allo act,CHT block,IDE act,TMEM16A inh,IDE inh,IDE inh confirm,HEK cytotox,others
Cc1cc(NCCc2ccccc2F)n2ncnc2n1,i,i,i,4,i,4,.,.,
Cc1cccc(-c2nnc(SCc3nc4ccccc4[nH]3)n2Cc2ccco2)c1,i,i,i,-20,i,37*,31*,21,FP fluor counter=>55
O=S(=O)(NC1=NCCC1)c1cccc(NC(=S)NCCc2ccccc2)c1,i,i,i,-4,i,22*,11,6,
CCc1ccc(N2CCN(S(=O)(=O)CC34CCC(CC3=O)C4(C)C)CC2)cc1 (configuration not stated),i,i,i,-3,i,.,.,.,
COc1ccc(-c2csc3ncn(Cc4ccccc4)c(=O)c23)cc1,i,i,i,2,i,-4,.,.,
O=c1[nH]oc2cc(Cl)ccc12,i,i,i,4,i,17*,7,4,
CC(=O)c1c(C)[nH]c(C(=O)OCC(=O)Nc2ccc3c(c2)OCCO3)c1C,i,.,.,0,.,1,.,.,
COc1cc(/C=C2\SC(=S)N(NC(C)=O)C2=O)ccc1OC(=O)c1ccco1,i,.,.,-17,.,22*,66*,11,FP fluor counter=>55
COCCNC(=O)c1cccc(OC2CCN(Cc3ccc(C(=O)OC)cc3)CC2)c1,i,i,i,5,i,1,.,.,
CCOc1ccc(/C=C/C(O)=C2/C(=O)N(C)C3(C)CC2c2ccccc2O3)cc1OC (configuration not stated),i,i,i,-4,i,-3,.,.,
O=C(CSc1nnc(-c2cccc(Cl)c2)n1Cc1ccco1)Nc1ccc2cn[nH]c2c1,.,.,.,.,.,.,.,.,FP fluor counter=>55
COc1ccc(S(=O)(=O)N2CCCCC2)cc1NC(=O)C1CC1C (configuration not stated),i,.,.,3,.,-1,.,.,
COc1ccc(C2=NS(=O)(=O)N(C)C(C(=O)Nc3ccc4c(c3)OCO4)=C2)cc1,i,i,i,5,i,2,.,.,
O=C(CSc1nnc(-c2cccc(Cl)c2)n1Cc1ccco1)c1ccc2ccccc2c1,.,.,.,.,.,.,.,.,FP fluor counter=>55
O=C1OCCC1Sc1nnc(-c2ccccc2Br)n1Cc1ccccc1 (configuration not stated),i,i,i,1,i,-7,.,.,
COc1cc(/C=C2\SC(=S)N(NC(=O)c3ccccc3O)C2=O)ccc1O,i,i,i,-114,i,120*,113*,9,

# Screening data (PubChem)
